Unmarked numbers belong to inactive results. Active and inactive are the calls of the source. No stated cut-off is given here; in the data, active means inhibition above about 50%; inactive means the rest.
These molecules were tested against Prolyl endopeptidase-like (Mus musculus) (UniProt Q8C167) (assay: mouse PREPL enzyme inhibition by screening hits – biochemical, gel-based competitive ABPP, fluorescence, HTS hits, PREPL inhibitor project (AID 624481)). Settings: purified mouse PREPL, at 20 µM, active compounds read high.
Chain of Prolyl endopeptidase-like (Mus musculus) (Q8C167 whole entry, looked up): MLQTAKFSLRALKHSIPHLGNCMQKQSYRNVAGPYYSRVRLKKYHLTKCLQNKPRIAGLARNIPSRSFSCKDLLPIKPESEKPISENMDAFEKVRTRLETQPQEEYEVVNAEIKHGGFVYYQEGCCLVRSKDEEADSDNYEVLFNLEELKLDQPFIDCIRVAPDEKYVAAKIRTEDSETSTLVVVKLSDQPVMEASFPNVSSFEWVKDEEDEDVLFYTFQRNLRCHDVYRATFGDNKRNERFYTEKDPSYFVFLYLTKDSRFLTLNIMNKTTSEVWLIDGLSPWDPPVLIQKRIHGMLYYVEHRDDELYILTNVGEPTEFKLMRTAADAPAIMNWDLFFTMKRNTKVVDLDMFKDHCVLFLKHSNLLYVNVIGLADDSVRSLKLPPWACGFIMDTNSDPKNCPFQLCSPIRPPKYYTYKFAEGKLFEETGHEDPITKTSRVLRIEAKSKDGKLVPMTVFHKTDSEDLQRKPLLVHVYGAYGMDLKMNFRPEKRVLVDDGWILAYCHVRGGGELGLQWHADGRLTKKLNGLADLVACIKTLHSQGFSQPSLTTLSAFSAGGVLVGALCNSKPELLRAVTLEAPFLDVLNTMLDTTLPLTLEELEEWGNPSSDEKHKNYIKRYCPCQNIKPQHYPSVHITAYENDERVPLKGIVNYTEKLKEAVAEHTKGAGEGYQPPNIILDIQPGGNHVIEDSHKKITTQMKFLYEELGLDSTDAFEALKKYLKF

SMILES | inhibition
CC(C)NCC(O)Cn1c2c(c3ccccc31)CCc1c-2cnn1-c1ccccc1 (stereo not given) | -123%
CC(=NNc1nc2ccccc2[nH]1)c1cc2ccccc2o1 | -17%
CC(=O)N1CCN(c2ccc(NC(=O)COc3ccc(Cl)cc3Cl)cc2)CC1 | -20%
O=C(C1=C[C@@H](c2ccc(Br)cc2)C[C@@H](OCc2ccc(CO)cc2)O1)N1CCN(Cc2ccccc2)CC1 | -99%
O=S(=O)(c1ccc(-c2csc(=Nc3ccccc3)n2CCCN2CCOCC2)cc1)N1CCOCC1 | 57% (active)
Cc1cccc(OCC(=O)Nc2ccc(N3CCN(C(=O)c4ccccc4)CC3)cc2)c1C | -8%
O=C(C1=C[C@@H](c2ccc(C(F)(F)F)cc2)C[C@@H](OCCCCO)O1)N1CCN(Cc2ccc3c(c2)OCO3)CC1 | -20%
COc1ccc2nc3cc(Cl)ccc3c(Nc3cc(CN4CCCC4)c(O)c(CN4CCCC4)c3)c2n1 | -45%
Cc1ccccc1C(=O)N1CCN(c2ccc(NC(=O)CSc3ccc(Cl)cc3)cc2)CC1 | -27%
C#CCOCCOCCOCCNc1nc(N2CCN(C(=O)[C@H]([C@@H](C)CC)n3cc([C@@H](N)Cc4ccc(O)cc4)nn3)CC2)nc(N2CCN(C(=O)[C@H](Cc3cc4ccccc4[nH]3)n3cc([C@@H](N)CC(C)C)nn3)CC2)n1 | -105%
CN(C)CCc1cc2c(c3c1ccc1ccccc13)OCO2 | -26%
CCC(CO)[n+]1c(C)cc(/C=C2\Sc3ccccc3N2Cc2ccccc2)cc1C (stereo not given) | -20%
C[n+]1c(-c2ccccc2)sc(S)c1-c1ccccc1 | -31%
CC(=O)Nc1ccc(C(=O)Cn2c3[n+](c4c(F)c(F)ccc42)CCCCC3)cc1 | -42%
COc1ccc(N2CCN(C(=O)c3cn(C4CCCC4)c(=O)c4c3c3ccccc3n4C)CC2)cc1 | 92% (active)
Oc1sc(C=Nc2ccc(F)cc2)c2ccccc12 | 20%
CCN(C(=O)CN1CCN(S(=O)(=O)c2cc(Cl)ccc2Cl)CC1)c1c(N)n(Cc2ccccc2)c(=O)[nH]c1=O | 99% (active)
O=C(CN1CCN(c2ccc(O)cc2)CC1)Nc1cc([N+](=O)[O-])ccc1Cl | -53%
c1cncc(CNc2ccc3c(c2)OCO3)c1 | -50%
CNC(=S)N1N=C(c2ccc(OC)cc2)CC1c1ccc(N(C)C)cc1 (stereo not given) | -55%
COc1cc2c(cc1OC)C(Cc1ccc(O)c(Oc3ccc(C[C@H]4c5cc(OC)c(OC)cc5CCN4C)cc3)c1)N(C)CC2 (stereo not given in full) | 66% (active)
O=C(CSc1cccc(C(F)(F)F)c1)Nc1ccc(N2CCOCC2)cc1 | -35%
CN1CCN(C(=O)C2=C[C@@H](c3ccc(C(F)(F)F)cc3)C[C@@H](OCc3ccc(CO)cc3)O2)CC1 | -83%
CCc1ccc(Nc2n[n+](-c3ccccc3)c(-c3ccc(N(CC)CC)cc3)s2)cc1 | -100%
O=C(C1=C[C@@H](c2ccc(Br)cc2)C[C@@H](OCCCCO)O1)N1CCN(Cc2ccc3c(c2)OCO3)CC1 | -47%

From PubChem BioAssay AID624481 (The Scripps Research Institute Molecular Screening Center, 2012)
